Results taken from ChEMBL document CHEMBL3988442, “University of Dundee, Small-Polar-MMV Screening Library” (2021).

Each compound was assayed against T1, Aspartate--tRNA(Asp/Asn) ligase (Mycobacterium tuberculosis (strain ATCC 25618 / H37Rv)) (UniProt P9WFW3) (assay: Assay for Asp RNA synthetase-1 from Mycobacterium tuberculosis). Details: 30 µM.
T1 sequence (whole entry): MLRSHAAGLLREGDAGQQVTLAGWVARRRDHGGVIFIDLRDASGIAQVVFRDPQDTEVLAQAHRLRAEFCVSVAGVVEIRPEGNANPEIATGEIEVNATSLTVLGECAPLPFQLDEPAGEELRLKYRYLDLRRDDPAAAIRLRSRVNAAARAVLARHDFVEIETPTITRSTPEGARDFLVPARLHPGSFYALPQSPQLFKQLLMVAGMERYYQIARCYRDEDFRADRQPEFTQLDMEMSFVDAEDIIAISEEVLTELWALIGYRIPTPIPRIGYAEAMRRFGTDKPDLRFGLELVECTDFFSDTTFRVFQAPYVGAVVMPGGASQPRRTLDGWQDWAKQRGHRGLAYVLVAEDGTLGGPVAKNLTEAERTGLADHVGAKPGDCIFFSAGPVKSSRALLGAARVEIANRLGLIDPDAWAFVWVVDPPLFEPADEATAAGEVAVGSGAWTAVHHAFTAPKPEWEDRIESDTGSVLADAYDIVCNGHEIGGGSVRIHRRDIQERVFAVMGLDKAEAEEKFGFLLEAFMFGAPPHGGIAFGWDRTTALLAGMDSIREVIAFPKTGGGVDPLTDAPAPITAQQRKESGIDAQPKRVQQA
Type: functional
Set-up: scale not given: direction of the effect not stated beside the values

Row | Structure (SMILES) | Percent Effect
1 | Cc1nc(CN2CCCC2c2ccsc2)nc2ccccc12 (stereo not given) | -2.75%
2 | COc1cccc2c1OCC(CNC(=O)CNC(N)=O)C2 (stereo not given) | 4.22%
3 | CCn1cnnc1C1CCN(C(=O)COCCc2ccccc2)CC1 | -3.95%
4 | O=C(CN1CC(n2cccn2)C1)NCCc1c[nH]c2ccccc12 | -0.903%
5 | CN(CCN1CCOCC1)C(=O)CCCc1ccccc1 | -6.41%
6 | COC(=O)N1CCc2ccc(NC(=O)c3cn(C)nn3)cc2C1 | -0.627%
7 | COc1ccc(CNCc2ccnc(N3CCCCC3)c2)cc1OC | -2.15%
8 | NC(=O)CCOc1nc(-c2ccccc2Cl)no1 | -4.51%
9 | Cc1cc(CC(=O)N(CC2CN(C)CCO2)c2nccs2)no1 (stereo not given) | -0.67%
10 | O=S(=O)(NC1=NCN(CCc2cccs2)CN1)c1ccc(F)cc1 | -0.523%
11 | CCc1nccn1-c1cncc(C2CCCN2Cc2ccc(F)cc2)n1 (stereo not given) | 1.57%
12 | O=C(CCCn1cncn1)NC1(c2ccccc2)CCC1 | 10.9%
13 | Cc1nc(C)n(C2CCCN(C(=O)CCCOc3ccccc3)C2)n1 (stereo not given) | -1.97%
14 | CC(C)(NCC(=O)NCC(F)(F)F)c1ccc2c(c1)OCCO2 | -0.335%
15 | O=C(c1cnccn1)N1CCc2ncnc(-c3cccnc3)c2CC1 | -2.48%
16 | O=C(NCc1ccc(-n2cncn2)nc1)c1ccc2c(c1)CCO2 | -1.77%
17 | CNC(=O)[C@H]1C[C@H]2OCC[C@H]2N(Cc2ccc(C)o2)C1 | -1.06%
18 | Cc1noc(C)c1CNc1cc(N2CCCC2CO)ncn1 (stereo not given) | -7.32%
19 | CC(=O)NCC(=O)N1CCN(CC2CC2)c2ncccc2C1 | -4.63%
20 | CN(Cc1cccnc1)C1CC2(CCN(c3ccccn3)CC2)C1 | 2.16%

Row | Structure (SMILES) | Percent Effect
21 | CN(C)C(=O)N1CCN(Cc2noc(Cc3ccccc3)n2)CC1 | 0.542%
22 | CN(C)CC1CN(c2cnc3ccccc3n2)CCO1 (stereo not given) | -3.4%
23 | c1csc(CN2CCn3c(Cn4cncn4)cnc3C2)n1 | -1.25%
24 | COc1ccc(CN2CCCC2Cn2nc(C)nc2C)cc1F (stereo not given) | -1.56%
25 | Cc1nnc([C@@H]2CC[C@@H]3[C@@H](CCN3S(=O)(=O)c3cccnc3)O2)o1 | 7.29%
26 | O=C(NCc1cccs1)[C@H]1CC[C@@H]2[C@@H](CCN2c2ncccn2)O1 | 3.22%
27 | Cc1ccc(C(=O)N2CCCC2c2nnc3n2CCCCC3)o1 (stereo not given) | -0.223%
28 | Cc1n[nH]c(C)c1C1COCCN1C(=O)c1ccccc1 (stereo not given) | 2.68%
29 | CCS(=O)(=O)c1ccccc1N1CCC(NC(=O)c2ccc[nH]2)CC1 | -2.04%
30 | CCCc1nnsc1C(=O)NCC1CCN(S(C)(=O)=O)CC1 | -7.1%
31 | O=C(NCc1ccccn1)NC1CCOc2ccccc21 (stereo not given) | -6.21%
32 | CO[C@H]1CCN(S(=O)(=O)c2cn(C)cn2)[C@H]1Cc1cnn(C)c1 | 7.16%
33 | CCCc1n[nH]cc1C(=O)N1CCC(c2nccn2CCOC)CC1 | -6.36%
34 | c1csc(-c2nc(CN3CCCC3Cn3cncn3)co2)c1 (stereo not given) | 3.68%
35 | O=C(c1ccn(-c2cccc(F)c2)n1)N1CCCC(n2cccn2)C1 (stereo not given) | -2.68%
36 | O=C(CCc1cccs1)N1CCCCC1Cn1cccn1 (stereo not given) | -2.77%
37 | CCC(O)CNC(=O)c1coc(COc2ccc3sc(C)nc3c2)n1 (stereo not given) | 5.32%
38 | Cn1ccc(C(=O)NCc2cccc(CN3CCCC3)c2)cc1=O | 1.53%
39 | CN(C)CC(=O)N1CCOC2(CCCN(c3ncccc3F)C2)C1 (stereo not given) | 1.93%
40 | Cc1cc(C)n(C2CCCN(C(=O)c3cnc4onc(C)c4c3)C2)n1 (stereo not given) | -0.75%

The compounds below were run against Shiga toxin 2 (Escherichia coli O157:H7) (UniProt P09385+P09386) (assay: E. coli 0.157:H7 Shiga Toxin SOP - stx2 screening assay). Details: 30 µM.
Type: functional
Set-up: scale not given: direction of the effect not stated beside the values

Row | Structure (SMILES) | Percent Effect
41 | Cc1nc(CN2CCCC2c2ccsc2)nc2ccccc12 (stereo not given) | -26.3%
42 | COc1cccc2c1OCC(CNC(=O)CNC(N)=O)C2 (stereo not given) | 11.9%
43 | CCn1cnnc1C1CCN(C(=O)COCCc2ccccc2)CC1 | -20.2%
44 | O=C(CN1CC(n2cccn2)C1)NCCc1c[nH]c2ccccc12 | -2.74%
45 | CN(CCN1CCOCC1)C(=O)CCCc1ccccc1 | 0.944%
46 | COC(=O)N1CCc2ccc(NC(=O)c3cn(C)nn3)cc2C1 | -90%
47 | COc1ccc(CNCc2ccnc(N3CCCCC3)c2)cc1OC | -57.5%
48 | NC(=O)CCOc1nc(-c2ccccc2Cl)no1 | -35.8%
49 | Cc1cc(CC(=O)N(CC2CN(C)CCO2)c2nccs2)no1 (stereo not given) | -18.7%
50 | O=S(=O)(NC1=NCN(CCc2cccs2)CN1)c1ccc(F)cc1 | -18.8%
51 | CCc1nccn1-c1cncc(C2CCCN2Cc2ccc(F)cc2)n1 (stereo not given) | -28.9%
52 | O=C(CCCn1cncn1)NC1(c2ccccc2)CCC1 | -17.7%
53 | Cc1nc(C)n(C2CCCN(C(=O)CCCOc3ccccc3)C2)n1 (stereo not given) | 3.84%
54 | CC(C)(NCC(=O)NCC(F)(F)F)c1ccc2c(c1)OCCO2 | 22.1%
55 | O=C(c1cnccn1)N1CCc2ncnc(-c3cccnc3)c2CC1 | -12.4%
56 | O=C(NCc1ccc(-n2cncn2)nc1)c1ccc2c(c1)CCO2 | 12.9%
57 | CNC(=O)[C@H]1C[C@H]2OCC[C@H]2N(Cc2ccc(C)o2)C1 | -4.41%
58 | Cc1noc(C)c1CNc1cc(N2CCCC2CO)ncn1 (stereo not given) | -11.6%
59 | CC(=O)NCC(=O)N1CCN(CC2CC2)c2ncccc2C1 | -0.0207%
60 | CN(Cc1cccnc1)C1CC2(CCN(c3ccccn3)CC2)C1 | -47.1%

Row | Structure (SMILES) | Percent Effect
61 | CN(C)C(=O)N1CCN(Cc2noc(Cc3ccccc3)n2)CC1 | 8.78%
62 | CN(C)CC1CN(c2cnc3ccccc3n2)CCO1 (stereo not given) | -17.5%
63 | c1csc(CN2CCn3c(Cn4cncn4)cnc3C2)n1 | -17.5%
64 | COc1ccc(CN2CCCC2Cn2nc(C)nc2C)cc1F (stereo not given) | -0.778%
65 | Cc1nnc([C@@H]2CC[C@@H]3[C@@H](CCN3S(=O)(=O)c3cccnc3)O2)o1 | 8.32%
66 | O=C(NCc1cccs1)[C@H]1CC[C@@H]2[C@@H](CCN2c2ncccn2)O1 | -3.66%
67 | Cc1ccc(C(=O)N2CCCC2c2nnc3n2CCCCC3)o1 (stereo not given) | -7.29%
68 | Cc1n[nH]c(C)c1C1COCCN1C(=O)c1ccccc1 (stereo not given) | -26%
69 | CCS(=O)(=O)c1ccccc1N1CCC(NC(=O)c2ccc[nH]2)CC1 | 9.33%
70 | CCCc1nnsc1C(=O)NCC1CCN(S(C)(=O)=O)CC1 | -1.41%
71 | O=C(NCc1ccccn1)NC1CCOc2ccccc21 (stereo not given) | -20.3%
72 | CO[C@H]1CCN(S(=O)(=O)c2cn(C)cn2)[C@H]1Cc1cnn(C)c1 | 5.54%
73 | CCCc1n[nH]cc1C(=O)N1CCC(c2nccn2CCOC)CC1 | 10%
74 | c1csc(-c2nc(CN3CCCC3Cn3cncn3)co2)c1 (stereo not given) | -0.336%
75 | O=C(c1ccn(-c2cccc(F)c2)n1)N1CCCC(n2cccn2)C1 (stereo not given) | 1.81%
76 | O=C(CCc1cccs1)N1CCCCC1Cn1cccn1 (stereo not given) | 1.06%
77 | CCC(O)CNC(=O)c1coc(COc2ccc3sc(C)nc3c2)n1 (stereo not given) | -27.2%
78 | Cn1ccc(C(=O)NCc2cccc(CN3CCCC3)c2)cc1=O | -46.4%
79 | CN(C)CC(=O)N1CCOC2(CCCN(c3ncccc3F)C2)C1 (stereo not given) | -5.68%
80 | Cc1cc(C)n(C2CCCN(C(=O)c3cnc4onc(C)c4c3)C2)n1 (stereo not given) | 15.8%
